# Experimental data as given in the supplement of paper PMC10127200.
# Structures can show the parent of a compound that is named as a salt.
# System: A549
# Assay: Euclidean distance of Cell Painting phenotypic profile (signed KS, 77 features) to DMSO centroid (dimensionless distance); 5 or 10 uM (library dependent); higher = stronger phenotypic change vs DMSO (phenoactivity)
# Settings: 48 h
# Outline: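 At 10 or 5 uM, as set by the library, and 0.1% DMSO final, compounds were applied for 48 h to five cancer lines and one healthy fibroblast line. Stained cells were imaged confocally at 20X in 9 fields per well, and Harmony extracted 77 features scored as signed Kolmogorov-Smirnov statistics against vehicle wells on the same plate. Profiles underwent plate-position correction, correlation weighting and replicate averaging at the top dose. Phenoactivity is the Euclidean distance from each such profile to the median vehicle profile.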
row,SMILES,Euclidean distance
1,CN(C)CCOc1ccc(/C(=C(/CCCl)c2ccccc2)c2ccccc2)cc1 [Toremifene Citrate],1.56
2,CS(=O)(=O)CCC#N [Dapansutrile (OLT1177)],0.857
3,Nc1ccn([C@@H]2O[C@H](CO)[C@@H](O)C2(F)F)c(=O)n1 [Gemcitabine],2.74
4,CCN1CCN(Cc2ccc(-c3cc4c(N[C@H](C)c5ccccc5)ncnc4[nH]3)cc2)CC1,3.77
5,Cc1ccc(C(=O)Nc2ccc(CN3CCN(C)CC3)c(C(F)(F)F)c2)cc1C#Cc1cnc2cccnn12,4.2
6,Cc1cc(CC(C)CC(C)(C)C)n(O)c(=O)c1 (stereo not given) [Piroctone Olamine],3.56
7,CNC(=O)c1cc(Oc2ccc3nc(N[C@@H]4CCCC[C@H]4O)sc3c2)ccn1,1.04
8,COc1ccccc1S(=O)(=O)Nc1ccc2c(c1)CN(C)C(=O)N2,1.83
9,O=c1[nH]c(=O)n([C@H]2C[C@H](O)[C@@H](CO)O2)cc1I [Idoxuridine],1.26
10,C[C@]12CCC(=O)C=C1CC[C@@H]1[C@@H]2[C@@H](O)C[C@@]2(C)[C@H]1CC[C@]2(O)C(=O)CO [Hydrocortisone],1.63
11,CCOC(=O)[C@H](CCc1ccccc1)N[C@@H](C)C(=O)N1CCC[C@H]1C(=O)O [Enalapril Maleate],0.697
12,O=S1(=O)CCN(CN2CCS(=O)(=O)NC2)CN1 [Taurolidine],0.797
13,CC(=O)O[C@H]1Cc2ccccc2N(C(N)=O)c2ccccc21 [Eslicarbazepine Acetate],0.976
14,C[C@]12CC[C@@H]3c4ccc(OC(=O)c5ccccc5)cc4CC[C@H]3[C@@H]1CC[C@@H]2O [Estradiol Benzoate],0.854
15,Nc1nc(N)c(N=O)c(OCC2CCCCC2)n1,1.58
16,CN1CCN(c2ccc3nc(-c4c(N)c5c(F)cccc5[nH]c4=O)[nH]c3c2)CC1 [Dovitinib (TKI-258) Dilactic Acid],3.4
17,Cc1cccc(Oc2cnc(=O)[nH]c2)c1,1.3
18,CC(C)(C)CC(C)(C)c1ccc(OCCOCC[N+](C)(C)Cc2ccccc2)cc1 [Benzethonium Chloride],2.7
19,O=C(NC1CCNCC1)c1n[nH]cc1NC(=O)c1c(Cl)cccc1Cl,3.2
20,CCCNCC(O)COc1ccccc1C(=O)CCc1ccccc1 (stereo not given) [Propafenone HCl],1.51

row,SMILES,Euclidean distance
1,CCCC(=O)Nc1ccc(OCC(O)CNC(C)C)c(C(C)=O)c1 (stereo not given) [Acebutolol HCl],0.8
2,COC(=O)C1=CO[C@@H](O[C@@H]2O[C@H](CO)[C@@H](O)[C@H](O)[C@H]2O)[C@@H]2[C@@H](C)[C@@H](O)C[C@H]12 [Loganin],0.804
3,NCCS [Cysteamine HCl],0.424
4,Cc1nc(Nc2ncc(C(=O)Nc3c(C)cccc3Cl)s2)cc(N2CCN(CCO)CC2)n1 [Dasatinib Monohydrate],3.76
5,N[C@@H]1CCCCN(c2c(F)cc3c(=O)c(C(=O)O)cn(C4CC4)c3c2Cl)C1 [Besifloxacin HCl],1.19
6,N=C(N)NC(=O)c1nc(Cl)c(N)nc1N [Amiloride HCl dihydrate],1.27
7,C[C@@H](Oc1ccc2[nH]nc(/C=C/c3cnn(CCO)c3)c2c1)c1c(Cl)cncc1Cl,3.59
8,Nc1ccc(S(=O)(=O)Nc2ccnn2-c2ccccc2)cc1 [Sulfaphenazole],0.571
9,CC(C)CC(=O)Nc1n[nH]c2c1CN(C(=O)C1CCN(C)CC1)C2(C)C,3
10,O=C1NC(=O)C(=Cc2ccc(-c3ccc(F)cc3)o2)S1 (stereo in doubt),0.938
11,Cn1c(=O)cc(N2CCC[C@@H](N)C2)n(Cc2cc(F)ccc2C#N)c1=O [Trelagliptin succinate],1.21
12,CC[C@H]1OC(=O)C[C@@H](O)[C@H](C)[C@@H](O[C@@H]2O[C@H](C)[C@@H](O[C@H]3C[C@@](C)(O)[C@@H](O)[C@H](C)O3)[C@H](N(C)C)[C@H]2O)[C@@H](CC=O)C[C@@H](C)C(=O)/C=C/C(C)=C/[C@@H]1CO[C@@H]1O[C@H](C)[C@@H](O)[C@@H](OC)[C@H]1OC [Tylosin],1.08
13,CN1C(N)=N[C@](C)(c2cc(NC(=O)c3ccc(F)cn3)ccc2F)CS1(=O)=O [Verubecestat (MK-8931)],0.58
14,CC(=O)OCC(=O)[C@@]1(O)CC[C@H]2[C@@H]3CCC4=CC(=O)CC[C@]4(C)[C@H]3[C@@H](O)C[C@@]21C [Hydrocortisone acetate],2.28
15,CC(C)(CO)[C@@H](O)C(=O)NCCC(=O)O [D-Pantothenic acid],0.696
16,CC(C)Cn1cnc2c(N)nc3ccccc3c21 [Imiquimod],1.15
17,CCOc1ccc2nc(S(N)(=O)=O)sc2c1 [Ethoxzolamide],0.718
18,CCOC(=O)Nc1cc(-c2ccc(C)c(NS(C)(=O)=O)c2)nn2c(C)nnc12 [Bromosporine],2.36
19,CCN1CCN(C(=O)N[C@@H](C(=O)N[C@@H]2C(=O)N3[C@@H]2SC(C)(C)[C@@H]3C(=O)O)c2ccccc2)C(=O)C1=O [Piperacillin Sodium],0.62
20,CCCCCCCCCCC[C@@H](C[C@@H]1OC(=O)[C@H]1CCCCCC)OC(=O)[C@H](CC(C)C)NC=O [Orlistat],1.11
